{"source": "paper PMC7819943", "about": "“Rice protein-binding microarrays: a tool to detect cis-acting elements near promoter regions in rice”", "note": "In all, about 68,000 sequences were measured (“fluorescence intensity (a.u.)”: median about 9,100, highest 2% from about 16,000 on). The full list was thinned out, with the highest values kept by preference."}
{"biological_target": "OsWRKY34 (Oryza sativa, UniProt Q0JBA9 1-250)", "sequence (Q0JBA9 entry or part of it)": "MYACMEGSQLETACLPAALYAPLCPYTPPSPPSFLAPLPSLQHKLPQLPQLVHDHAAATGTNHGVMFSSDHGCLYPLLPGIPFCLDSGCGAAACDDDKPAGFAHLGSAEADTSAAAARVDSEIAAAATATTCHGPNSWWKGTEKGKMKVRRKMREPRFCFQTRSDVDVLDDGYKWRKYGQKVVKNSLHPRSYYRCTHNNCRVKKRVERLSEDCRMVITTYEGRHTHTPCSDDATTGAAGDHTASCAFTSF", "assay": "protein-binding microarray (RPBM); PBS, 2% BSA, 51.3 ng/ul salmon testes DNA, 50 uM zinc acetate, 200 nM TF, 25 C, 1 h; high values mean tight binding", "conditions": "protein: recombinant; tags: N-terminal polyhistidine and DsRed monomer fusion (pET32a); label: CyDye5-dUTP incorporated in the synthesized complementary strand; 3' TTTTT single-stranded linker to array surface; dsDNA, one strand shown", "summary_of_the_method": "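The binding signal is fluorescence intensity per feature, in arbitrary units, read on an Axon 4000B scanner. Polyhistidine- and DsRed-tagged transcription factors (N-terminal fusions) from E. coli BL21-CodonPlus were purified on Ni–NTA and applied at 200 nM for 1 h at 25 °C to a double-stranded, BSA-blocked custom Agilent array in buffer with 50 µM zinc acetate.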"}
{"sequence": "TTGTGGGAGGAGGGGATGGAATGATGATGACTCTGTTTTTCGGAGTCACCTAGTGCAG", "binding signal": "8200 fluorescence intensity (a.u.)"}
{"sequence": "AAGGTATGGTTCTTCATTCTTGTCATTTTCTTTTGCAGCACGGAGTCACCTAGTGCAG", "binding signal": "8220 fluorescence intensity (a.u.)"}
{"sequence": "GGTCTTGTCTGTTGTGTTAGCCATTTGTACCAACTCATGACGGAGTCACCTAGTGCAG", "binding signal": "12000 fluorescence intensity (a.u.)"}
{"sequence": "CCATCATATTTGACTATTTTCAGGTGTTAGTTTGGACGATCGGAGTCACCTAGTGCAG", "binding signal": "9210 fluorescence intensity (a.u.)"}
{"sequence": "CAAGCCGGGCGGGAGCCGTGGCGGCGGCCGGGCGGGCGGGCGGAGTCACCTAGTGCAG", "binding signal": "8260 fluorescence intensity (a.u.)"}
{"sequence": "GACCCACCACCACCACCACGCCGCGAGCACGCGAGCGAACCGGAGTCACCTAGTGCAG", "binding signal": "8880 fluorescence intensity (a.u.)"}
{"sequence": "CGTCGGTGTGGTATGCTTGTCGCGCGGCGGCGCGGCCGTACGGAGTCACCTAGTGCAG", "binding signal": "8790 fluorescence intensity (a.u.)"}
{"sequence": "ATTAGGGATAACCGTCACTGTTTGTTGCTGTTTTTATGTTCGGAGTCACCTAGTGCAG", "binding signal": "9960 fluorescence intensity (a.u.)"}
{"sequence": "CGCTCTCTTGTTGACCACCTCGCGTTGCACTGGGCCAGCCCGGAGTCACCTAGTGCAG", "binding signal": "9490 fluorescence intensity (a.u.)"}
{"sequence": "CTGCCGGCTGCTCAATTTATTCCCTTGCTGTTTCATTTCGCGGAGTCACCTAGTGCAG", "binding signal": "45500 fluorescence intensity (a.u.)"}
{"sequence": "TCCGTTTCGTTTTATTTGACACCGTTGACTTTTTAGCACACGGAGTCACCTAGTGCAG", "binding signal": "19500 fluorescence intensity (a.u.)"}
{"sequence": "AGAGGTGGAGGAGAGGAGGGGAGGGGAGGGGAGGTGAGGGCGGAGTCACCTAGTGCAG", "binding signal": "18700 fluorescence intensity (a.u.)"}
{"sequence": "CATATATTGGTGTTGTGTGTGGGTGGGTGGGGCGGTGCTTCGGAGTCACCTAGTGCAG", "binding signal": "30900 fluorescence intensity (a.u.)"}
{"sequence": "TGTTTGGTTGGGATACATGGGAATTTTGGTAGGATGGGGACGGAGTCACCTAGTGCAG", "binding signal": "12700 fluorescence intensity (a.u.)"}
{"sequence": "AGACTTTATTTTTTCCCTGGGCTAAGGACTAGTCCCATATCGGAGTCACCTAGTGCAG", "binding signal": "8980 fluorescence intensity (a.u.)"}
{"sequence": "TTTCCGTACTAAATTTTGTTCATTCGTTTTATTTATTTTTCGGAGTCACCTAGTGCAG", "binding signal": "17100 fluorescence intensity (a.u.)"}
{"sequence": "CCCCTATTTAGCCGCGCCATTTTCCCCTCGCTAGCTGTGTCGGAGTCACCTAGTGCAG", "binding signal": "8400 fluorescence intensity (a.u.)"}
{"sequence": "TGGGTCTCTTGGGGTCGGTGGGGCGGTCGTCGTCCGTGCCCGGAGTCACCTAGTGCAG", "binding signal": "11400 fluorescence intensity (a.u.)"}
{"sequence": "ATGTATGCACGATGTGAGTGTCCGTGTTTGTAATGTGTTTCGGAGTCACCTAGTGCAG", "binding signal": "11300 fluorescence intensity (a.u.)"}
{"sequence": "ATACTCTTGGTTTATCTTTGATTTTGTATATCTTTTTATTCGGAGTCACCTAGTGCAG", "binding signal": "9720 fluorescence intensity (a.u.)"}
{"sequence": "TCTTGTTCATTTCTCTCTTGCTCCGGCTCGCCTCGCATCGCGGAGTCACCTAGTGCAG", "binding signal": "8300 fluorescence intensity (a.u.)"}
{"sequence": "AGTTTCGAAATATTTGACGCCGTTGACTTTTTATCAAATGCGGAGTCACCTAGTGCAG", "binding signal": "28300 fluorescence intensity (a.u.)"}
{"sequence": "GACGAGACCGACGCCGTCATCCTCCTTCTCACGCTACCATCGGAGTCACCTAGTGCAG", "binding signal": "8040 fluorescence intensity (a.u.)"}
{"sequence": "AGTTAAAACCGCTACTCCACTCCTCCCATTGCATAATTTTCGGAGTCACCTAGTGCAG", "binding signal": "9400 fluorescence intensity (a.u.)"}
{"sequence": "TTACATTTTAGGACATATATTTGGGGAGCTTCTTGGCTGTCGGAGTCACCTAGTGCAG", "binding signal": "10800 fluorescence intensity (a.u.)"}
{"sequence": "CCGCCATCGCTACCCTCGGTCGTCGCTTGCCCCGACGACCCGGAGTCACCTAGTGCAG", "binding signal": "8180 fluorescence intensity (a.u.)"}
{"sequence": "TTAAAAAAAGTTGGGTAATTGTGGGGTTTGTTTTTTCTCCCGGAGTCACCTAGTGCAG", "binding signal": "9490 fluorescence intensity (a.u.)"}
{"sequence": "TTACCGATGCGACCTGTCCCTGTCACTCCCGCCTCGGTAACGGAGTCACCTAGTGCAG", "binding signal": "9060 fluorescence intensity (a.u.)"}
{"sequence": "AATTTCGTTTTTAATACGCCCAGTGAAATTTGCTGTCTAGCGGAGTCACCTAGTGCAG", "binding signal": "17500 fluorescence intensity (a.u.)"}
{"sequence": "CTTGTTACTAATATACTAGTATTTGAGTGTTACACGTTTTCGGAGTCACCTAGTGCAG", "binding signal": "8380 fluorescence intensity (a.u.)"}
{"sequence": "CGCCATCACTGCCAAGCTCGCCGGCTACATCGCCCGCGCCCGGAGTCACCTAGTGCAG", "binding signal": "8040 fluorescence intensity (a.u.)"}
{"sequence": "AAAAAATACTATCTATGTACCCCTCCGTTTCTTTTTATTTCGGAGTCACCTAGTGCAG", "binding signal": "8890 fluorescence intensity (a.u.)"}
{"sequence": "CGCGGGAATCGGCCGGCGACGTGGGGAGGTGGGGAGGAGACGGAGTCACCTAGTGCAG", "binding signal": "8900 fluorescence intensity (a.u.)"}
{"sequence": "CTCTCCTCCCTATTCTTTTCCTTTCCTCTCCTTTCCTTTCCGGAGTCACCTAGTGCAG", "binding signal": "8870 fluorescence intensity (a.u.)"}
{"sequence": "ATTTGTCATTTTTTCTATGTGTATATGTTGTATTTTGAGCCGGAGTCACCTAGTGCAG", "binding signal": "8430 fluorescence intensity (a.u.)"}
{"sequence": "AATCTCGTTCCTTGCTGTTGTGACTAGTATCGTTGCCTACCGGAGTCACCTAGTGCAG", "binding signal": "10500 fluorescence intensity (a.u.)"}
{"sequence": "CTGAGTTCTGTATTGGATCAGCTTCATGTTATCGGCATCACGGAGTCACCTAGTGCAG", "binding signal": "8450 fluorescence intensity (a.u.)"}
{"sequence": "AATATGTACTACTTCCGTTTCAGGTTATAAGACTTTCTAGCGGAGTCACCTAGTGCAG", "binding signal": "8400 fluorescence intensity (a.u.)"}
{"sequence": "GGTTGGTGCTGTATTGTTTGAGGGGAGGGGATTCCATTTTCGGAGTCACCTAGTGCAG", "binding signal": "47400 fluorescence intensity (a.u.)"}
{"sequence": "TTAGGTCGGGTTTTTCCCGTTTCTCGTTTCTATGGCGATGCGGAGTCACCTAGTGCAG", "binding signal": "8750 fluorescence intensity (a.u.)"}
{"sequence": "AAGCTTTGACTTTTTTTTGTCAAATTTTTTAAGTTTGATTCGGAGTCACCTAGTGCAG", "binding signal": "20400 fluorescence intensity (a.u.)"}
{"sequence": "ATTGATTGATTGGTTGGTTGGTTGGTTGGGTTGATCGATGCGGAGTCACCTAGTGCAG", "binding signal": "20300 fluorescence intensity (a.u.)"}
